# Laboratory results: the supplement of paper PMC8728848
# About 410 targets per protein were measured; listed, in parts, are those with the strongest signals and a random draw of the rest.
# Assays:
# Experiment in all cases: glycan array binding signal (z-score within array); higher = stronger binding
# Settings in all cases: glycan notation: IUPAC condensed, linker removed
# [1] = target: Fuc(a1-2)Gal(b1-3)GalNAc(b1-3)Gal(a1-4)Gal(b1-4)Glc
# Outline: (§1)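 Negative Z-scores can be read as non-binding. The Z-score is calculated within each array and then averaged across arrays of one protein sequence at different concentrations or buffers and across linkers. Arrays, 3228 in all, were curated from the Consortium for Functional Glycomics database and kept only where the protein sequence was available.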
# [2] = target: Fuc(a1-2)Gal(b1-4)[Fuc(a1-3)]GlcNAc(b1-3)Gal(b1-4)[Fuc(a1-3)]GlcNAc(b1-3)Gal(b1-4)[Fuc(a1-3)]GlcNAc
# Outline: as §1
# [3] = target: Fuc(a1-3)[Gal(b1-4)]GlcNAc
# Outline: as §1
# Gal(a1-2)Gal = target: Gal(a1-2)Gal
# Outline: as §1
# Gal(a1-3)Gal(b1-3)GlcNAc = target: Gal(a1-3)Gal(b1-3)GlcNAc
# Outline: as §1
# Gal(a1-3)Gal(b1-4)Glc = target: Gal(a1-3)Gal(b1-4)Glc
# Outline: as §1
# [4] = target: Gal(b1-3)[Neu5Ac(a2-6)]GalNAc
# Outline: as §1
# [5] = target: GlcNAc(b1-3)Gal(b1-3)GalNAc
# Outline: as §1
# [6] = target: GlcNAc(b1-4)GlcNAc(b1-4)GlcNAc
# Outline: as §1
# [7] = target: GlcNAc(b1-6)Gal(b1-4)GlcNAc
# Outline: as §1
# Kdn(a2-3)Gal(b1-4)GlcNAc = target: Kdn(a2-3)Gal(b1-4)GlcNAc
# Outline: as §1
# [8] = target: Man(a1-2)Man(a1-3)[Man(a1-2)Man(a1-6)]Man(a1-6)[Man(a1-2)Man(a1-2)Man(a1-3)]Man(b1-4)GlcNAc(b1-4)GlcNAc
# Outline: as §1
# [9] = target: Man(a1-3)[Man(a1-6)]Man(a1-6)[Man(a1-3)]Man(b1-4)GlcNAc(b1-4)GlcNAc
# Outline: as §1
# [10] = target: Neu5Ac(a2-3)Gal(b1-3)[Neu5Ac(a2-3)Gal(b1-4)]GlcNAc
# Outline: as §1
# [11] = target: Neu5Ac(a2-3)Gal(b1-4)[Fuc(a1-3)]GlcNAc(b1-3)Gal
# Outline: as §1
# [12] = target: Neu5Ac(a2-8)Neu5Ac(a2-3)[GalNAc(b1-4)]Gal(b1-4)Glc
# Outline: as §1
# [13] = target: Neu5Ac(a2-8)Neu5Ac(a2-8)Neu5Ac(a2-3)[GalNAc(b1-4)]Gal(b1-4)Glc
# Outline: as §1
# Fuc(a1-2)Gal(b1-4)Glc6S = target: Fuc(a1-2)Gal(b1-4)Glc6S
# Outline: as §1
# Fuc(a1-2)Gal6S(b1-4)Glc = target: Fuc(a1-2)Gal6S(b1-4)Glc
# Outline: as §1
# [14] = target: Fuc(a1-2)[Gal(a1-3)]Gal(b1-3)GlcNAc
# Outline: as §1
# [15] = target: Fuc(a1-2)[Gal(a1-3)]Gal(b1-4)Glc
# Outline: as §1
# [16] = target: Fuc(a1-2)[Gal(a1-3)]Gal(b1-4)GlcNAc
# Outline: as §1
# [17] = target: Fuc(a1-2)[GalNAc(a1-3)]Gal(b1-4)Glc
# Outline: as §1
# [18] = target: Fuc(a1-2)[GalNAc(b1-3)]Gal
# Outline: as §1
# [19] = target: Fuc(a1-3)[Gal(b1-4)]GlcNAc6S
# Outline: as §1
# Gal(a1-3)Gal(b1-4)GlcNAc = target: Gal(a1-3)Gal(b1-4)GlcNAc
# Outline: as §1
# Gal(b1-2)Gal = target: Gal(b1-2)Gal
# Outline: as §1
# [20] = target: Gal(b1-3)GalNAc(b1-4)Gal(b1-4)Glc
# Outline: as §1
# [21] = target: Gal(b1-3)[Fuc(a1-4)]GlcNAc
# Outline: as §1
# [22] = target: Gal(b1-3)[Fuc(a1-4)]GlcNAc(b1-3)Gal(b1-4)GlcNAc
# Outline: as §1
# [23] = target: Gal(b1-4)GlcNAc(b1-3)Gal(b1-4)Glc
# Outline: as §1
# [24] = target: Gal3S(b1-3)[Fuc(a1-4)]GlcNAc
# Outline: as §1
# Gal3S(b1-4)Glc = target: Gal3S(b1-4)Glc
# Outline: as §1
# Gal4S(b1-4)GlcNAc = target: Gal4S(b1-4)GlcNAc
# Outline: as §1
# [25] = target: GalNAc(b1-3)Gal(a1-4)Gal(b1-4)GlcNAc
# Outline: as §1
# GlcA(b1-3)Gal = target: GlcA(b1-3)Gal
# Outline: as §1
# GlcNAc(b1-3)Gal = target: GlcNAc(b1-3)Gal
# Outline: as §1
# [26] = target: GlcNAc(b1-4)Gal(b1-4)GlcNAc
# Outline: as §1
# GlcNAc(b1-4)GlcNAc = target: GlcNAc(b1-4)GlcNAc
# Outline: as §1
# [27] = target: Neu5Ac(a2-3)Gal(b1-3)GlcNAc(b1-3)Gal(b1-3)GlcNAc
# Outline: as §1
# [28] = target: Neu5Ac(a2-3)Gal(b1-4)GlcNAc(b1-6)[Gal(b1-3)]GalNAc
# Outline: as §1
# [29] = target: Neu5Ac(a2-6)Gal(b1-4)GlcNAc(b1-2)Man(a1-3)[GlcNAc(b1-2)Man(a1-6)]Man(b1-4)GlcNAc(b1-4)GlcNAc
# Outline: as §1
# [30] = target: Neu5Ac(a2-6)Gal(b1-4)GlcNAc(b1-2)Man(a1-6)[GlcNAc(b1-2)Man(a1-3)]Man(b1-4)GlcNAc(b1-4)GlcNAc
# Outline: as §1
# [31] = target: Neu5Ac(a2-6)Gal(b1-4)GlcNAc(b1-3)Gal(b1-4)[Fuc(a1-3)]GlcNAc(b1-3)Gal(b1-4)[Fuc(a1-3)]GlcNAc
# Outline: as §1
# [32] = target: Neu5Gc(b2-6)Gal(b1-4)GlcNAc
# Outline: as §1
binder,measurement,setting,value
"DEC205 (Homo sapiens), O60449 (protein) MRTGWATPRRPAGLLMLLFWFFDLAEPSGRAANDPFTIVHGNTGKCIKPVYGWIVADDCDETEDKLWKWVSQHRLFHLHSQKCLGLDITKSVNELRMFSCDSSAMLWWKCEHHSLYGAARYRLALKDGHGTAISNASDVWKKGGSEESLCDQPYHEIYTRDGNSYGRPCEFPFLIDGTWHHDCILDEDHSGPWCATTLNYEYDRKWGICLKPENGCEDNWEKNEQFGSCYQFNTQTALSWKEAYVSCQNQGADLLSINSAAELTYLKEKEGIAKIFWIGLNQLYSARGWEWSDHKPLNFLNWDPDRPSAPTIGGSSCARMDAESGLWQSFSCEAQLPYVCRKPLNNTVELTDVWTYSDTRCDAGWLPNNGFCYLLVNESNSWDKAHAKCKAFSSDLISIHSLADVEVVVTKLHNEDIKEEVWIGLKNINIPTLFQWSDGTEVTLTYWDENEPNVPYNKTPNCVSYLGELGQWKVQSCEEKLKYVCKRKGEKLNDASSDKMCPPDEGWKRHGETCYKIYEDEVPFGTNCNLTITSRFEQEYLNDLMKKYDKSLRKYFWTGLRDVDSCGEYNWATVGGRRRAVTFSNWNFLEPASPGGCVAMSTGKSVGKWEVKDCRSFKALSICKKMSGPLGPEEASPKPDDPCPEGWQSFPASLSCYKVFHAERIVRKRNWEEAERFCQALGAHLSSFSHVDEIKEFLHFLTDQFSGQHWLWIGLNKRSPDLQGSWQWSDRTPVSTIIMPNEFQQDYDIRDCAAVKVFHRPWRRGWHFYDDREFIYLRPFACDTKLEWVCQIPKGRTPKTPDWYNPDRAGIHGPPLIIEGSEYWFVADLHLNYEEAVLYCASNHSFLATITSFVGLKAIKNKIANISGDGQKWWIRISEWPIDDHFTYSRYPWHRFPVTFGEECLYMSAKTWLIDLGKPTDCSTKLPFICEKYNVSSLEKYSPDSAAKVQCSEQWIPFQNKCFLKIKPVSLTFSQASDTCHSYGGTLPSVLSQIEQDFITSLLPDMEATLWIGLRWTAYEKINKWTDNRELTYSNFHPLLVSGRLRIPENFFEEESRYHCALILNLQKSPFTGTWNFTSCSERHFVSLCQKYSEVKSRQTLQNASETVKYLNNLYKIIPKTLTWHSAKRECLKSNMQLVSITDPYQQAFLSVQALLHNSSLWIGLFSQDDELNFGWSDGKRLHFSRWAETNGQLEDCVVLDTDGFWKTVDCNDNQPGAICYYSGNETEKEVKPVDSVKCPSPVLNTPWIPFQNCCYNFIITKNRHMATTQDEVHTKCQKLNPKSHILSIRDEKENNFVLEQLLYFNYMASWVMLGITYRNNSLMWFDKTPLSYTHWRAGRPTIKNEKFLAGLSTDGFWDIQTFKVIEEAVYFHQHSILACKIEMVDYKEEHNTTLPQFMPYEDGIYSVIQKKVTWYEALNMCSQSGGHLASVHNQNGQLFLEDIVKRDGFPLWVGLSSHDGSESSFEWSDGSTFDYIPWKGQTSPGNCVLLDPKGTWKHEKCNSVKDGAICYKPTKSKKLSRLTYSSRCPAAKENGSRWIQYKGHCYKSDQALHSFSEAKKLCSKHDHSATIVSIKDEDENKFVSRLMRENNNITMRVWLGLSQHSVDQSWSWLDGSEVTFVKWENKSKSGVGRCSMLIASNETWKKVECEHGFGRVVCKVPLGPDYTAIAIIVATLSILVLMGGLIWFLFQRHRLHLAGFSSVRYAQGVNEDEIMLPSFHD",glycan array binding signal (z-score),[1],-0.222
same,glycan array binding signal (z-score),[2],1.97
same,glycan array binding signal (z-score),[3],-0.335
same,glycan array binding signal (z-score),Gal(a1-2)Gal,-0.046
same,glycan array binding signal (z-score),Gal(a1-3)Gal(b1-3)GlcNAc,-0.064
same,glycan array binding signal (z-score),Gal(a1-3)Gal(b1-4)Glc,1.66
same,glycan array binding signal (z-score),[4],-0.279
same,glycan array binding signal (z-score),[5],-0.229
same,glycan array binding signal (z-score),[6],3.79
same,glycan array binding signal (z-score),[7],-0.071
same,glycan array binding signal (z-score),Kdn(a2-3)Gal(b1-4)GlcNAc,1.75
same,glycan array binding signal (z-score),[8],0.357
same,glycan array binding signal (z-score),[9],-0.154
same,glycan array binding signal (z-score),[10],-0.395
same,glycan array binding signal (z-score),[11],-0.262
same,glycan array binding signal (z-score),[12],0.013
same,glycan array binding signal (z-score),[13],-0.243
"Gal 8 (Homo sapiens), O00214 (protein) MMLSLNNLQNIIYNPVIPFVGTIPDQLDPGTLIVIRGHVPSDADRFQVDLQNGSSMKPRADVAFHFNPRFKRAGCIVCNTLINEKWGREEITYDTPFKREKSFEIVIMVKDKFQVAVNGKHTLLYGHRIGPEKIDTLGIYGKVNIHSIGFSFSSDLQSTQASSLELTEISRENVPKSGTPQLPSNRGGDISKIAPRTVYTKSKDSTVNHTLTCTKIPPMNYVSKRLPFAARLNTPMGPGRTVVVKGEVNANAKSFNVDLLAGKSKDIALHLNPRLNIKAFVRNSFLQESWGEEERNITSFPFSPGMYFEMIIYCDVREFKVAVNGVHSLEYKHRFKELSSIDTLEINGDIHLLEVRSW",glycan array binding signal (z-score),[1],-0.141
same,glycan array binding signal (z-score),Fuc(a1-2)Gal(b1-4)Glc6S,0.286
same,glycan array binding signal (z-score),[2],-0.386
same,glycan array binding signal (z-score),Fuc(a1-2)Gal6S(b1-4)Glc,-0.427
same,glycan array binding signal (z-score),[14],3.58
same,glycan array binding signal (z-score),[15],5.02
same,glycan array binding signal (z-score),[16],4.8
same,glycan array binding signal (z-score),[17],4.22
same,glycan array binding signal (z-score),[18],0.118
same,glycan array binding signal (z-score),[19],-0.432
same,glycan array binding signal (z-score),Gal(a1-3)Gal(b1-4)GlcNAc,0.236
same,glycan array binding signal (z-score),Gal(b1-2)Gal,-0.401
same,glycan array binding signal (z-score),[20],0.32
same,glycan array binding signal (z-score),[21],-0.413
same,glycan array binding signal (z-score),[22],0.294
same,glycan array binding signal (z-score),[23],2.43
same,glycan array binding signal (z-score),[24],-0.42
same,glycan array binding signal (z-score),Gal3S(b1-4)Glc,0.286
same,glycan array binding signal (z-score),Gal4S(b1-4)GlcNAc,-0.395
same,glycan array binding signal (z-score),[25],0.145
same,glycan array binding signal (z-score),GlcA(b1-3)Gal,-0.451
same,glycan array binding signal (z-score),GlcNAc(b1-3)Gal,-0.434
same,glycan array binding signal (z-score),[26],-0.425
same,glycan array binding signal (z-score),GlcNAc(b1-4)GlcNAc,-0.449
same,glycan array binding signal (z-score),[27],0.949
same,glycan array binding signal (z-score),[28],0.196
same,glycan array binding signal (z-score),[29],-0.45
same,glycan array binding signal (z-score),[30],-0.442
same,glycan array binding signal (z-score),[31],-0.365
same,glycan array binding signal (z-score),[32],-0.452
